Among the data in PMC11006913 are binding signal values, retold here.

What all share (experiment): PBM; 200 nM protein, PBS
What all share (settings): dsDNA, one strand shown

The target of test [1] is PRRX1 (Homo sapiens, UniProt P54821 80-166, F113S).
The target of test [2] is HOXD13 (Homo sapiens, UniProt P35453 263-343, T313R).
Test [3] has as its target HOXD13 (Homo sapiens, UniProt P35453 263-343).
In test [4] the target is HOXD13 (Homo sapiens, UniProt P35453 263-343, T313A).
For test [5], the target named is PRRX1 (Homo sapiens, UniProt P54821 80-166).
The target in test [6] is HOXB6 (Homo sapiens, UniProt P17509 132-218, K202E).
For test [7], the target named is HOXB6 (Homo sapiens, UniProt P17509 132-218).
For test [8], the target named is ALX3 (Homo sapiens, UniProt O95076 139-225, N203Q).
Test [9] concerns the target ALX3 (Homo sapiens, UniProt O95076 139-225).
The target in test [10] is VAX1 (Homo sapiens, UniProt Q5SQQ9 86-172).
Test [11] deals with ALX3 (Homo sapiens, UniProt O95076 139-225, L168Q).
Test [12] concerns the target ALX3 (Homo sapiens, UniProt O95076 139-225, L168V).
Test [13] deals with VAX1 (Homo sapiens, UniProt Q5SQQ9 86-172, T142I).
The target in test [14] is ALX3 (Homo sapiens, UniProt O95076 139-225, N203S).
Test [15] concerns the target VAX1 (Homo sapiens, UniProt Q5SQQ9 86-172, K157R).
In test [16] the target is PROP1 (Homo sapiens, UniProt O75360 56-141).
The target in test [17] is PROP1 (Homo sapiens, UniProt O75360 56-141, R99H).
In test [18] the target is PROP1 (Homo sapiens, UniProt O75360 56-141, F88S).
The target in a further test is ALX1 (Homo sapiens, UniProt Q15699 118-204, L144R).
The target in test [19] is HESX1 (Homo sapiens, UniProt Q9UBX0 95-180).
In test [20] the target is MSX2 (Homo sapiens, UniProt P35548 130-214, R199I).
For test [21], the target named is MSX2 (Homo sapiens, UniProt P35548 130-214).
In test [22] the target is HESX1 (Homo sapiens, UniProt Q9UBX0 95-180, R109Q).
Test [23] addresses MSX2 (Homo sapiens, UniProt P35548 130-214, F161Y).
The target in test [24] is HESX1 (Homo sapiens, UniProt Q9UBX0 95-180, F115L).
In a further test the target is HOXA2 (Homo sapiens, UniProt O43364 129-215, R185T).
HOXA2, sequence (O43364 129-215 R185T): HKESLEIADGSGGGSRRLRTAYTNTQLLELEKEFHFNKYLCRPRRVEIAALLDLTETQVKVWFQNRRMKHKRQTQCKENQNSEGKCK

PRRX1 (Homo sapiens, UniProt P54821 80-166, F113S), sequence (P54821 80-166 F113S): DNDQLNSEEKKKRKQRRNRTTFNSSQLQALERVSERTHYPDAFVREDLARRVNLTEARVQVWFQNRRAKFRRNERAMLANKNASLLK
PRRX1 (Homo sapiens, UniProt P54821 80-166), sequence (P54821 80-166): as the sequence (P54821 80-166 F113S) above, with S34F counted along it
ALX1, sequence (Q15699 118-204 L144R): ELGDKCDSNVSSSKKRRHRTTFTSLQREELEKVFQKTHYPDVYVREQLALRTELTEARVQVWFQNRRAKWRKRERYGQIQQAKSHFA
MSX2 (Homo sapiens, UniProt P35548 130-214, R199I), sequence (P35548 130-214 R199I): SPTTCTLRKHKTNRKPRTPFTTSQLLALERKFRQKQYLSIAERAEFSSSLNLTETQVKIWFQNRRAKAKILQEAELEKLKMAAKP
ALX3 (Homo sapiens, UniProt O95076 139-225, L168V), sequence (O95076 139-225 L168V): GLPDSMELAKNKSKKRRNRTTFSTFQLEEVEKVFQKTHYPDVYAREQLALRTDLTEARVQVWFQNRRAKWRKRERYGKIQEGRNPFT
MSX2 (Homo sapiens, UniProt P35548 130-214), sequence (P35548 130-214): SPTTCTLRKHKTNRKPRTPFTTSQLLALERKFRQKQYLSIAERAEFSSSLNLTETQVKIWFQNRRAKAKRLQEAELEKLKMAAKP
VAX1 (Homo sapiens, UniProt Q5SQQ9 86-172, T142I), sequence (Q5SQQ9 86-172 T142I): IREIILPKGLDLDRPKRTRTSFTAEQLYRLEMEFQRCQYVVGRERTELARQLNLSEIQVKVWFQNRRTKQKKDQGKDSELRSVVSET
HESX1 (Homo sapiens, UniProt Q9UBX0 95-180), sequence (Q9UBX0 95-180): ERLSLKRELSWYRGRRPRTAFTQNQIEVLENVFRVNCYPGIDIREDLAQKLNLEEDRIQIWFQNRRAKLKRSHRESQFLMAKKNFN
PROP1 (Homo sapiens, UniProt O75360 56-141, R99H), sequence (O75360 56-141 R99H): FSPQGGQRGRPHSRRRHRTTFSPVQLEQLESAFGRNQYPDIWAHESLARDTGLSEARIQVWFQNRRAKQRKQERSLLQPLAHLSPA
HESX1 (Homo sapiens, UniProt Q9UBX0 95-180, F115L), sequence (Q9UBX0 95-180 F115L): as the sequence (Q9UBX0 95-180) above, with F21L counted along it
ALX3 (Homo sapiens, UniProt O95076 139-225), sequence (O95076 139-225): as the sequence (O95076 139-225 L168V) above, with V30L counted along it
HOXD13 (Homo sapiens, UniProt P35453 263-343), sequence (P35453 263-343): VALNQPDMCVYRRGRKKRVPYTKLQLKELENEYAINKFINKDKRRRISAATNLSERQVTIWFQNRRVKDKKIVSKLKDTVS
PROP1 (Homo sapiens, UniProt O75360 56-141), sequence (O75360 56-141): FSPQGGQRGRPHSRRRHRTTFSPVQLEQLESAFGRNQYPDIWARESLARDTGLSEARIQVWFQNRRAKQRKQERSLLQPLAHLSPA
MSX2 (Homo sapiens, UniProt P35548 130-214, F161Y), sequence (P35548 130-214 F161Y): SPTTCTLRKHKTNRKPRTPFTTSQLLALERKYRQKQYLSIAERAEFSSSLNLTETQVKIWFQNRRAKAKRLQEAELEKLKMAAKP
HESX1 (Homo sapiens, UniProt Q9UBX0 95-180, R109Q), sequence (Q9UBX0 95-180 R109Q): as the sequence (Q9UBX0 95-180) above, with R15Q counted along it
HOXB6 (Homo sapiens, UniProt P17509 132-218), sequence (P17509 132-218): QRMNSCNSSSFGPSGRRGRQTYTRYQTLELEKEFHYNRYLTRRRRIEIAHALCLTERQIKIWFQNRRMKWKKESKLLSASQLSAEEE
PROP1 (Homo sapiens, UniProt O75360 56-141, F88S), sequence (O75360 56-141 F88S): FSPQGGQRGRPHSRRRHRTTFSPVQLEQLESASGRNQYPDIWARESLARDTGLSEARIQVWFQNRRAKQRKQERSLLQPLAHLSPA
ALX3 (Homo sapiens, UniProt O95076 139-225, N203S), sequence (O95076 139-225 N203S): as the sequence (O95076 139-225 L168V) above, with V30L, N65S counted along it
VAX1 (Homo sapiens, UniProt Q5SQQ9 86-172), sequence (Q5SQQ9 86-172): as the sequence (Q5SQQ9 86-172 T142I) above, with I57T counted along it
ALX3 (Homo sapiens, UniProt O95076 139-225, L168Q), sequence (O95076 139-225 L168Q): as the sequence (O95076 139-225 L168V) above, with V30Q counted along it
VAX1 (Homo sapiens, UniProt Q5SQQ9 86-172, K157R), sequence (Q5SQQ9 86-172 K157R): as the sequence (Q5SQQ9 86-172 T142I) above, with I57T, K72R counted along it
ALX3 (Homo sapiens, UniProt O95076 139-225, N203Q), sequence (O95076 139-225 N203Q): as the sequence (O95076 139-225 L168V) above, with V30L, N65Q counted along it
HOXB6 (Homo sapiens, UniProt P17509 132-218, K202E), sequence (P17509 132-218 K202E): as the sequence (P17509 132-218) above, with K71E counted along it
HOXD13 (Homo sapiens, UniProt P35453 263-343, T313R), sequence (P35453 263-343 T313R): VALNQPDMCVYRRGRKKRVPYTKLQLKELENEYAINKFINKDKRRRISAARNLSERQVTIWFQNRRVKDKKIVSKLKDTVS
HOXD13 (Homo sapiens, UniProt P35453 263-343, T313A), sequence (P35453 263-343 T313A): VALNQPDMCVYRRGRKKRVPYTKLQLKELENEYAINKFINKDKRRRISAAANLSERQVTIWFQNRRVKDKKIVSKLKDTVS

With CATAAATC, the binding signal in the test with PRRX1 [1] was 10.2 upbm affinity estimate (log intensity, higher = more binding, comparable within an allelic series); in the test with HOXD13 [2], 10.7 upbm affinity estimate (log intensity, higher = more binding, comparable within an allelic series); with HOXD13 [3] it was 11.8 upbm affinity estimate (log intensity, higher = more binding, comparable within an allelic series); in the test with HOXD13 [4], 11.5 upbm affinity estimate (log intensity, higher = more binding, comparable within an allelic series); with PRRX1 [5], 11.5 upbm affinity estimate (log intensity, higher = more binding, comparable within an allelic series).
Consider GCCTCTCA, for which the binding signal with PRRX1 [1] is 9.4 upbm affinity estimate (log intensity, higher = more binding, comparable within an allelic series); in the test with PRRX1 [5], 9.09 upbm affinity estimate (log intensity, higher = more binding, comparable within an allelic series).
As for GTCCCCAC, the binding signal is 9.29 upbm affinity estimate (log intensity, higher = more binding, comparable within an allelic series) in the test with PRRX1 [1]; 9.01 upbm affinity estimate (log intensity, higher = more binding, comparable within an allelic series) with HOXB6 [6]; 9.35 upbm affinity estimate (log intensity, higher = more binding, comparable within an allelic series) with PRRX1 [5]; 9.13 upbm affinity estimate (log intensity, higher = more binding, comparable within an allelic series) with HOXB6 [7].
For AGCCGGGC, the binding signal in the test with PRRX1 [1] was 8.99 upbm affinity estimate (log intensity, higher = more binding, comparable within an allelic series); with ALX3 [8], 7.69 upbm affinity estimate (log intensity, higher = more binding, comparable within an allelic series); in the test with ALX3 [9], 7.71 upbm affinity estimate (log intensity, higher = more binding, comparable within an allelic series); with VAX1 [10], 7 upbm affinity estimate (log intensity, higher = more binding, comparable within an allelic series); with ALX3 [11], 7.68 upbm affinity estimate (log intensity, higher = more binding, comparable within an allelic series); with ALX3 [12], 7.64 upbm affinity estimate (log intensity, higher = more binding, comparable within an allelic series). For the same sequence, the binding signal was 7.24 upbm affinity estimate (log intensity, higher = more binding, comparable within an allelic series) in the test with VAX1 [13]; 7.72 upbm affinity estimate (log intensity, higher = more binding, comparable within an allelic series) with ALX3 [14]; 9.33 upbm affinity estimate (log intensity, higher = more binding, comparable within an allelic series) with PRRX1 [5]; 6.91 upbm affinity estimate (log intensity, higher = more binding, comparable within an allelic series) with VAX1 [15].
As for ACTGTTAT, the binding signal was 10.2 upbm affinity estimate (log intensity, higher = more binding, comparable within an allelic series) in the test with PRRX1 [1]; 8.21 upbm affinity estimate (log intensity, higher = more binding, comparable within an allelic series) with PROP1 [16]; 7.73 upbm affinity estimate (log intensity, higher = more binding, comparable within an allelic series) with PROP1 [17]; 7.48 upbm affinity estimate (log intensity, higher = more binding, comparable within an allelic series) with PROP1 [18]; 11.4 upbm affinity estimate (log intensity, higher = more binding, comparable within an allelic series) with PRRX1 [5].
On to CGACGTTA, for which the binding signal with PRRX1 [1] was 9.76 upbm affinity estimate (log intensity, higher = more binding, comparable within an allelic series); with PRRX1 [5], 11.1 upbm affinity estimate (log intensity, higher = more binding, comparable within an allelic series).
For the sequence TTAATCAA, the binding signal in the test with PRRX1 [1] is 11.1 upbm affinity estimate (log intensity, higher = more binding, comparable within an allelic series); in the test with ALX1, 11.2 upbm affinity estimate (log intensity, higher = more binding, comparable within an allelic series); in the test with PRRX1 [5], 13.3 upbm affinity estimate (log intensity, higher = more binding, comparable within an allelic series).
For the sequence CGTAAGTA, the binding signal with PRRX1 [1] was 10 upbm affinity estimate (log intensity, higher = more binding, comparable within an allelic series); with HESX1 [19] it was 7.17 upbm affinity estimate (log intensity, higher = more binding, comparable within an allelic series); in the test with PRRX1 [5], 11 upbm affinity estimate (log intensity, higher = more binding, comparable within an allelic series).
Turning to AATTATTG, the binding signal with PRRX1 [1] was 11.1 upbm affinity estimate (log intensity, higher = more binding, comparable within an allelic series); in the test with MSX2 [20] it was 12.3 upbm affinity estimate (log intensity, higher = more binding, comparable within an allelic series); with ALX1, 11.1 upbm affinity estimate (log intensity, higher = more binding, comparable within an allelic series); with MSX2 [21], 13.4 upbm affinity estimate (log intensity, higher = more binding, comparable within an allelic series); with HESX1 [22], 8.57 upbm affinity estimate (log intensity, higher = more binding, comparable within an allelic series); in the test with ALX3 [12], 9.77 upbm affinity estimate (log intensity, higher = more binding, comparable within an allelic series). Moreover, the binding signal with MSX2 [23] was 13.1 upbm affinity estimate (log intensity, higher = more binding, comparable within an allelic series); in the test with HESX1 [24], 8.02 upbm affinity estimate (log intensity, higher = more binding, comparable within an allelic series).
With ACTAATCA, the binding signal in the test with PRRX1 [1] is 10.9 upbm affinity estimate (log intensity, higher = more binding, comparable within an allelic series); with HOXA2, 12.5 upbm affinity estimate (log intensity, higher = more binding, comparable within an allelic series); with MSX2 [20], 11.2 upbm affinity estimate (log intensity, higher = more binding, comparable within an allelic series); in the test with PRRX1 [5], 13.2 upbm affinity estimate (log intensity, higher = more binding, comparable within an allelic series).
